# Like-named read-outs stand apart in the source and are kept apart here.
# Assays:
# Conditions in all cases: n = 1
# [1] = tested on: TTK
# [2] = tested on: TXK
# [3] = tested on: TYK2(JH1domain-catalytic)
# [4] = tested on: TYK2(JH2domain-pseudokinase)
# [5] = tested on: TYRO3
# [6] = tested on: ULK1
# [7] = tested on: ULK2
# [8] = tested on: ULK3
# [9] = tested on: T1, VEGFR2
# T1 construct: gene KDR
# [10] = tested on: T2, VPS34
# T2 construct: gene PIK3C3
# [11] = tested on: VRK2
# [12] = tested on: WEE1
# [13] = tested on: WEE2
# [14] = tested on: WNK1
# [15] = tested on: WNK2
# [16] = tested on: WNK3
# [17] = tested on: WNK4
# [18] = tested on: T3, YANK1
# T3 construct: gene STK32A
# [19] = tested on: T4, YANK2
# T4 construct: gene STK32B
# [20] = tested on: T5, YANK3
# T5 construct: gene STK32C
# [21] = concentration: 1 μM, replicates: in singlicate
# 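Note: KINOMEscan kinase panel screen.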
smiles,measurement,setting,value
COc1ccc(Nc2nccc(NCCNC(=O)Nc3ccccc3F)n2)cc1 [GSK1379901],%Inh,[1]; [21],0%
same,%Inh,[2]; [21],24%
same,%Inh,[3]; [21],26%
same,%Inh,[4]; [21],28%
same,%Inh,[5]; [21],0%
same,%Inh,[6]; [21],0%
same,%Inh,[7]; [21],0%
same,%Inh,[8]; [21],37%
same,%Inh,[9]; [21],0%
same,%Inh,[10]; [21],0%
same,%Inh,[11]; [21],0%
same,%Inh,[12]; [21],13%
same,%Inh,[13]; [21],0%
same,%Inh,[14]; [21],11%
same,%Inh,[15]; [21],0%
same,%Inh,[16]; [21],29%
same,%Inh,[17]; [21],37%
same,%Inh,[18]; [21],0%
same,%Inh,[19]; [21],0%
same,%Inh,[20]; [21],0%
Cc1c(Cn2ccn3c(=O)cc(N4CCOCC4)nc23)cccc1C(F)(F)F [GSK2289044],%Inh,[1]; [21],1%
same,%Inh,[2]; [21],0%
same,%Inh,[3]; [21],0%
same,%Inh,[4]; [21],0%
same,%Inh,[5]; [21],0%
same,%Inh,[6]; [21],7%
same,%Inh,[7]; [21],0%
same,%Inh,[8]; [21],0%
same,%Inh,[9]; [21],1%
same,%Inh,[10]; [21],95.1%
same,%Inh,[11]; [21],0%
same,%Inh,[12]; [21],0%
same,%Inh,[13]; [21],0%
same,%Inh,[14]; [21],0%
same,%Inh,[15]; [21],0%
same,%Inh,[16]; [21],14%
same,%Inh,[17]; [21],0%
same,%Inh,[18]; [21],9%
same,%Inh,[19]; [21],1%
same,%Inh,[20]; [21],31%
Cc1ccc(-c2cc(-c3c[nH]nc3-c3ccccn3)ccn2)cc1 [GW684088],%Inh,[1]; [21],0%
same,%Inh,[2]; [21],0%
same,%Inh,[3]; [21],18%
same,%Inh,[4]; [21],22%
same,%Inh,[5]; [21],0%
same,%Inh,[6]; [21],0%
same,%Inh,[7]; [21],0%
same,%Inh,[8]; [21],3%
same,%Inh,[9]; [21],22%
same,%Inh,[10]; [21],0%
same,%Inh,[11]; [21],45%
same,%Inh,[12]; [21],1%
same,%Inh,[13]; [21],0%
same,%Inh,[14]; [21],6%
same,%Inh,[15]; [21],19%
same,%Inh,[16]; [21],53%
same,%Inh,[17]; [21],89%
same,%Inh,[18]; [21],0%
same,%Inh,[19]; [21],0%
same,%Inh,[20]; [21],0%
Cc1ccc(NC(=O)Nc2cccc(C(F)(F)F)c2)cc1 [GSK955403],%Inh,[1]; 1 µM,19%
same,%Inh,[2]; 1 µM,38%
same,%Inh,[3]; 1 µM,24%
same,%Inh,[4]; 1 µM,0%
same,%Inh,[5]; 1 µM,16%
same,%Inh,[6]; 1 µM,0%
same,%Inh,[7]; 1 µM,6%
same,%Inh,[8]; 1 µM,0%
same,%Inh,[9]; 1 µM,0%
same,%Inh,[10]; 1 µM,0%
same,%Inh,[11]; 1 µM,0%
same,%Inh,[12]; 1 µM,3%
same,%Inh,[13]; 1 µM,0%
same,%Inh,[14]; 1 µM,0%
same,%Inh,[15]; 1 µM,0%
same,%Inh,[16]; 1 µM,0%
same,%Inh,[17]; 1 µM,0%
same,%Inh,[18]; 1 µM,0%
same,%Inh,[19]; 1 µM,0%
same,%Inh,[20]; 1 µM,0%
O=C(Nc1ccc2c(c1)OCO2)NC1CCN(c2ccnc(Nc3ccc(F)cc3)n2)C1 (stereo not shown) [GSK1379724],%Inh,[1]; [21],26%
same,%Inh,[2]; [21],43%
same,%Inh,[3]; [21],9%
same,%Inh,[4]; [21],33%
same,%Inh,[5]; [21],0%
same,%Inh,[6]; [21],9%
same,%Inh,[7]; [21],0%
same,%Inh,[8]; [21],16%
same,%Inh,[9]; [21],0%
same,%Inh,[10]; [21],0%
same,%Inh,[11]; [21],0%
same,%Inh,[12]; [21],11%
same,%Inh,[13]; [21],4%
same,%Inh,[14]; [21],8%
same,%Inh,[15]; [21],3%
same,%Inh,[16]; [21],31%
same,%Inh,[17]; [21],11%
same,%Inh,[18]; [21],9%
same,%Inh,[19]; [21],0%
same,%Inh,[20]; [21],5%
